Assay results from PubChem BioAssay (NCI).
Several values for one entry are separate records, joined by “and”; a condition that tells them apart may be missing. Identical values can stand only once. The panel holds about 83,000 compounds, 20% with a hit somewhere; the sample as a whole holds those more often.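 96-well plates, one dose, 48 hours. Percent growth reported; active if below 10.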 Activity calls are given as the source filed them.

These compounds were tested on HL-60(TB) leukemia (assay: NCI-60 one-dose screen, 48 h (100 = growth as untreated, 0 = no growth, -100 = all killed)). Conditions: 10 µM unless noted.

Compound	growth
CCN1CCN(C(=O)[C@]23CCC(C)(C)C[C@H]2C2=CC[C@@H]4[C@@]5(C)CC/C(=N/O)C(C)(C)[C@@H]5CC[C@@]4(C)[C@]2(C)CC3)CC1	-9.73% (active)
O=S(=O)(NCCNc1nccc(-c2c(-c3cccc(F)c3)nc3occn23)n1)c1cccc2ccccc12	51.9% (inactive)
CN1CCN(C(=O)[C@]23CCC(C)(C)C[C@@H]2C2=CC[C@@H]4[C@@]5(C)Cc6c([nH]c7ccccc67)C(C)(C)[C@@H]5CC[C@@]4(C)[C@]2(C)CC3)CC1	76.7% (inactive)
CNCc1cccc2c1OCCOCCOCCN(CCN1CCOCC1)S(=O)(=O)c1ccc(cc1)-c1cnc(N)c(n1)C(=O)N2	-23.5% (active)
COc1ccc(/C=C2\Oc3cc(OCCN4CCC(Cc5ccccc5)CC4)ccc3C2=O)cc1OC	99.7% (inactive)
O=C(OCc1ccccc1)c1ccccc1	132% (inactive) and 98.4% (inactive)
CC1Cc2c(Cl)ncnc2N(C)c2ccc(F)cc21 (stereo unspecified)	91.6% (inactive)
COCCN(C(=O)c1ccc(F)cc1F)c1c(N)n(Cc2ccccc2)c(=O)[nH]c1=O	132% (inactive)
O=C(Nc1ccc(OCc2nnc(-c3ccccc3)o2)c(F)c1)Nc1ccc(Cl)c(Cl)c1	58.5% (inactive)
c1ccc(C(NC2CC3CCC2C3)c2ccccc2)cc1 (stereo unspecified)	100% (inactive)
O=S(=O)(c1ccc(N/N=C\c2ccccc2)cc1)c1ccc(N/N=C/c2ccccc2)cc1	94.8% (inactive)
C/C(=N/O)c1ccc(F)cc1	102% (inactive)
O=C1/C(=C/c2cccc(O)c2)COc2ccc(O)cc21	52.1% (inactive)
O=[N+]([O-])c1ccc(-c2nc(N3CCOCC3)c3c4c(sc3n2)CCCC4)cc1	92.2% (inactive)
CCOC(=O)C1OC2(CCCC2)OC1C(=O)OCC (stereo unspecified)	87.4% (inactive)
COC(c1ccc2c(c1)OCO2)C(C)Br (stereo unspecified)	94.7% (inactive)
O=C(NCCO)c1cccnc1	97.1% (inactive)
CN1CNC(=O)NC1	85.5% (inactive) and 102% (inactive)

Compound	growth
Cn1cc(-c2ccc3nc(-c4ccc(CC(=O)ONc5cc(C(C)(C)C)on5)cc4)cnc3c2)cn1	29% (inactive)
CCOc1ccccc1/C=N/N1CCCCCC1	99.1% (inactive)
CSc1nnc(-c2cc3c([nH]c4ccccc43)c(-c3cccc(O)c3)n2)n1-c1ccccc1	7.59% (active)
O=C1/C(=C/c2ccc(O)cc2)Cc2ccc(Cl)cc21	60.1% (inactive)
O=C(O)c1cc(=O)[nH]c(=O)[nH]1	109% (inactive) and 106% (inactive)
c1cnc2c(-c3nc4ccc5[nH]ncc5c4c4c3CCCC4)c[nH]c2c1	41.5% (inactive)
COc1cc([C@@H]2c3cc4c(cc3[C@H](O)[C@H]3COC(=O)[C@@H]23)OCO4)cc(OC)c1OC	-34.9% (active) and -61% (active)
C=CC(=O)NCc1ccc(Nc2nccc(-c3ccc(N4CCCC4)c(C#N)c3)n2)cc1	-12.9% (active)
Cn1c(=O)n(-c2ccc(C(C)(C)C#N)cc2)c2c3cc(-c4cnc5ccccc5c4)ccc3ncc21	10.3% (inactive) and -11.9% (active)
Cc1cc(N2CCCC2)nc(N(CCCNc2ccnc3cc(Cl)ccc23)Cc2ccc3c(c2)OCO3)n1	-62.9% (active)
CN([O-])c1nc(N(C)[O-])nc(N2CCOCC2)n1.CN([O-])c1nc(N(C)[OH2+])nc(N2CCOCC2)n1.[Fe+3]	93.8% [100 µM] (inactive)
COc1ccc(-c2nc(SCCC(C)C)nc(Nc3ccc(F)c(Cl)c3)c2C#N)cc1	107% (inactive)
O=C(O)CCCCCCCCCCCCCCC(=O)O	102% (inactive)
COC(=O)CCCNS(=O)(=O)c1cc(C(=O)Nc2ccc(NC(=O)c3cc(S(=O)(=O)NCCCC(=O)OC)c(O)c(O)c3O)cc2)c(O)c(O)c1O	68% (inactive)
O=C(N/N=C/c1cc(Cl)ccc1O)C(=O)N/N=C/c1cc(Cl)ccc1O	46.1% (inactive)
N#Cc1cccc(-c2c(-c3ccc4ccccc4c3)oc3ccccc3c2=O)c1	6.17% (active)
C=CCSc1nnc(NC(=O)CCl)s1	91.5% (inactive)
CC(C)=CCC[C@](C)(O)[C@H]1CC[C@]2(C)[C@@H]1CC[C@@H]1[C@@]3(C)Cc4nccnc4C(C)(C)[C@@H]3CC[C@]12C	67.8% (inactive)
